Screening data (PubChem BioAssay)
The sample as a whole holds a higher share of hits than the screen did.
p53null 39C kill: kills p53 null cells at the nonpermissive temperature; Potency, µM (titrated, usually from 46.1 µM), for the others: at the top dose activity, negative = cell killing, hits mostly cytotoxic; H1299 p53-null (neo) cells, 39C, ATPlite viability, 24 h; hit rate 0.97% among 55,000;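 further: 0% = DMSO only and -100% = full killing by 100 µM tamoxifen; nearly all actives have a fitted effect of over 50% in size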
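Luminescent ATP signal reported cell survival after H1299 lines (neo, p53 null; or p53 A138V) received up to 46 uM compound and 24 hr incubation at 39C.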
p53null 32C tox: kills p53 null cells at the permissive temperature; Potency, µM (doses to about 46.1 µM), inactives show at the top dose activity change, negative = cytotoxicity, most hits filed as cytotoxic; H1299-neo p53 null cells, ATP luminescence, 24 h, 32C; hit rate 0.62% among 55,000; AID 903;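 further: 0% = DMSO only and -100% = full killing by 100 µM tamoxifen; nearly all actives have a fitted effect of over 55% in size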
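ATP-content luminescence in p53-null H1299-neo cells after 24 h compound exposure (up to 46 uM) at 32C permissive temperature; 0% and 100% killing set by DMSO and 100 uM tamoxifen; Hill-equation AC50.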
FH mod: Identification of activators of human fumarate hydratase by quantitative high-throughput screening. Fumarate hydratase, mitochondrial (Homo sapiens), P07954. FH coupled MDH/diaphorase resazurin fluorescence, 15 min. Potency, µM (highest dose often 79.9 µM), for inactives: top-dose activity change, negative = inhibition, most hits filed as inhibitors. hit rate 0.22% among 54,000. AID 1347055, 2019; further: on the % scale 0 is the no-effect control and ±100 the full control effect; the screen sought activators but most active calls are inhibition curves; nearly all actives have a fitted effect of over 45% in size
GALC G270D up: galactocerebrosidase G270D activity enhancement, cell-based | 145M-Twi-hGALC-G270D cells (Twitcher mouse brain line with human GALC G270D), HMU-beta-Gal fluorescence, 48 h | Potency, µM (titrated, usually from 57.5 µM), actives largely listed as activators | hit rate 0.1% among 45,000; further: 0% is about no effect; nearly all actives have a fitted effect of over 65% in size
Target sequence (P54803 whole entry G286D): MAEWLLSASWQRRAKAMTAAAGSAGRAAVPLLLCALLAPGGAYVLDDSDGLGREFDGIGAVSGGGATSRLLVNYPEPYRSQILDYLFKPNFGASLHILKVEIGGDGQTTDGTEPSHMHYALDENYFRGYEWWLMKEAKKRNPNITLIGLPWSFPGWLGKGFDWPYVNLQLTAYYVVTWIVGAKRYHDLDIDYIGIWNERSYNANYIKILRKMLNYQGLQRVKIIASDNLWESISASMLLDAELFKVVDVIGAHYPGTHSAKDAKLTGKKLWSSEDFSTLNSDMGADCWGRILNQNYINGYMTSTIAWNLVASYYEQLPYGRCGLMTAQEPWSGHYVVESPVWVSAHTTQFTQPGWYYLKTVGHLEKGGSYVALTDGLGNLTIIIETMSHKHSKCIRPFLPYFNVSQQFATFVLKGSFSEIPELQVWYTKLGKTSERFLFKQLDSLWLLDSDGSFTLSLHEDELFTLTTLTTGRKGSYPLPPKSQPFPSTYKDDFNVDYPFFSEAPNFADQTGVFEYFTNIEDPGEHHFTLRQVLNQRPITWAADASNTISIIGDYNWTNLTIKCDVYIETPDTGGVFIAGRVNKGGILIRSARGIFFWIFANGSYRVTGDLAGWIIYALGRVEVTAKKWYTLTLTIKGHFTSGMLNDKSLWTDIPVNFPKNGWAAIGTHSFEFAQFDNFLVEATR
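Mutant human GALC (G270D), stably expressed in a Twitcher mouse brain cell line lacking endogenous GALC, is measured in live-treated cells via 6-hexadecanoylamino-4-methylumbelliferyl-β-galactoside hydrolysis (0.1 mM final, pH 5.2) with fluorescent detection.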
NTMT1 inh: NTMT1 methyltransferase inhibition; Q9BV86; Potency, µM (top dose mostly 114 µM), for inactives: top-dose activity change, negative = inhibition, most hits filed as inhibitors; NTMT1 MTase-Glo SAH luminescence, purified enzyme; AID 1645870; hit rate 2.5% among 59,000;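 further: plate controls were DMSO vehicle for no effect and no enzyme for full effect; nearly all actives have a fitted effect of over 65% in size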
Active calls of the source: *; ! = not active in a repeat; [ ] = remark or other dose. The call rests on the fitted dose curve; in most records, active means well fitted curve in the direction sought with a large enough effect; inconclusive means small, poorly fitted or top-dose-only effect, or another doubt; inactive means no such curve, though single readings can be large; an effect the other way counts as inactive or inconclusive. Potency means the concentration at half of the fitted maximal effect.

Screening Cc1cccc(NC(=O)Cn2c(/C=C/c3ccccc3)nc3ccccc32)c1 returned p53null 39C kill 0%[1.84 µM].
`Cc1nc(-c2cccc(NC(=O)c3cccs3)c2)cs1` gave p53null 39C kill -9% and p53null 32C tox 2%.
For CCn1cc2nc(SCc3cccc(C(F)(F)F)c3)n(Cc3ccc(Cl)cc3)c(=O)c2n1 the results were p53null 39C kill 31%, p53null 32C tox 5%, FH mod inconclusive, GALC G270D up inactive and NTMT1 inh 4%.
COc1ccc(OC)c(CNC(=O)c2ccc3c(c2)c(C)c(C)n3C)c1 was read as p53null 39C kill 3%, p53null 32C tox 0%, FH mod -13%, GALC G270D up inactive and NTMT1 inh 89µM*.
Screening CCCCCCCCOc1ccccc1C(=O)Nc1ccc(C(=O)OCC[N+](C)(CC)CC)cc1 returned FH mod -14%[53.3 µM], GALC G270D up inactive and NTMT1 inh 3.5µM*!.
`CC1=CC2/C=C(\C)CC[C@@H](O)[C@@H](O)[C@@H]3O[C@@H]3C(=O)[C@]23C(=O)N[C@@H](CC(C)C)[C@@H]3[C@@H]1C` (some centres not stated) gave FH mod 5%[53.3 µM] and NTMT1 inh -17%[29.8 µM].
CC(CCc1ccccc1)NC(=O)CSc1n[nH]c(-c2ccccc2Cl)n1 (configuration not stated) was read as p53null 39C kill 10%, p53null 32C tox 12%, FH mod -8%, GALC G270D up inactive and NTMT1 inh 16%.
Screening Cc1cc(C)n2ncc(C(=O)Nc3ccc(C(C)(C)C)cc3)c2n1 returned NTMT1 inh 8%[57.5 µM].
For N#CC1=C2SCN(C3CCCCC3)CN2C(=O)CC1c1ccc(Cl)cc1 (configuration not stated) the results were p53null 39C kill -13%, p53null 32C tox -1%, FH mod -27%, GALC G270D up inactive and NTMT1 inh 25µM*.
Screening Oc1ccc(O)cc1 returned FH mod 3.5µM*, GALC G270D up inactive and NTMT1 inh 35µM*.
CCOc1ccc(Nc2c(S(=O)(=O)c3ccccc3)cnc3ccc(F)cc23)cc1 was read as p53null 39C kill 86%, p53null 32C tox 35%, FH mod -22%, GALC G270D up inactive and NTMT1 inh -25%.
Cc1nc2c(C(=O)NCCc3ccccc3)c[nH]n2c(=O)c1Cc1ccccc1F was read as p53null 39C kill inconclusive, p53null 32C tox 16µM*, FH mod -18%, GALC G270D up inactive and NTMT1 inh -20%.
FC(F)(F)c1ccccc1-c1nc(NCc2ccc(-c3cccc4ccccc34)cc2)c2ccccc2n1 was read as NTMT1 inh 11%.
`Oc1cccc2cc(C3CC3)cnc12` gave NTMT1 inh 8%.
CCC(=O)N1c2ccccc2CC1C(=O)NCCCN1CCN(c2ccc(F)cc2)CC1 (configuration not stated) was read as p53null 39C kill -16%, p53null 32C tox -3%, FH mod -25%, GALC G270D up inactive and NTMT1 inh 89µM*.
Screening CC(C)c1ccccc1-c1nc(NCc2ccc(-c3cccnc3)cc2)c2ccccc2n1 returned NTMT1 inh 18%.
Cc1ccc(C(=O)Nc2onc3c2CCCC3)cc1 was read as p53null 39C kill 5µM*, p53null 32C tox 6.3µM*, FH mod -8%, GALC G270D up inactive and NTMT1 inh -24%.
Screening CS(=O)(=O)N1CCc2cc(C(=O)NCCc3ccccc3)ccc21 returned p53null 39C kill -15%, p53null 32C tox -19%, FH mod -2%, GALC G270D up inactive and NTMT1 inh 15%.
Screening COc1cc(Cl)c(C)cc1NC(=O)C1CCN(c2nc3ccccc3n3cccc23)CC1 returned p53null 39C kill 32µM*, p53null 32C tox inconclusive, FH mod -7%, GALC G270D up inactive and NTMT1 inh 25%.
CC(C)[N+](C)(C)CC(O)COc1cccc2ccccc12 (configuration not stated) was read as FH mod -1%[53.3 µM], GALC G270D up inactive and NTMT1 inh 8.9µM*.
Screening COc1ccc(CC(=O)Nc2nc(-c3ccc4c(c3)CCN4C(=O)c3ccccc3C)c(C)s2)cc1 returned NTMT1 inh 12%.
Screening NC1CCCN(c2c(/C=C3\SC(=O)NC3=O)cccc2-c2ccccc2)C1 (configuration not stated) returned FH mod -15% and NTMT1 inh inconclusive.
C=CC(=O)Nc1cccc(Nc2nc(Nc3ccc(Oc4ccnc(C(=O)NC)c4)cc3)ncc2F)c1 was read as FH mod inconclusive and NTMT1 inh 5%.
Screening CCCN(CCC)CCNC(=O)c1cc2c(-c3ccc(Cl)cc3)nn(C)c2s1 returned p53null 39C kill 13µM*, p53null 32C tox inconclusive, FH mod -10%, GALC G270D up inactive and NTMT1 inh inconclusive.
`Cc1c(-c2cnccn2)ssc1=S` gave NTMT1 inh 3.2µM*.
Nc1ccc2oc(-c3ccccc3Br)nc2c1 was read as p53null 39C kill 13µM*, p53null 32C tox inconclusive, FH mod -6%, GALC G270D up inactive and NTMT1 inh inconclusive.
O=C1Nc2ccccc2/C1=C/c1cc(O)ccc1O was read as FH mod inconclusive and NTMT1 inh 40µM*.
For COc1ccc(OC)c(NC(=O)CSc2n[nH]c(-c3ccccc3Cl)n2)c1 the results were p53null 39C kill -8%, p53null 32C tox 2%, FH mod 7.9µM*, GALC G270D up inactive and NTMT1 inh 0%.
For O=C(Nc1ccc(-c2nc3ccccc3[nH]2)cc1)c1ccc2ncsc2c1 the results were NTMT1 inh -9%[57.5 µM].
